Measured values: the supplement of paper PMC6555819

How the values were obtained:
Experiment in all cases: PBM binding z-score (relative to random genomic background probes); higher = stronger binding; sequences stand for … in GC…GCGATTGACAGCGTAGAATGAAGG
[1] = tested on: FXR:RXRa (NR concentration 270 nM, RXRa partner concentration 90 nM)
In short: (§1)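 Binding buffer was PBS pH 7.4 with 2% milk, 0.02% Triton X-100, 1 mM DTT, 0.2 mg/mL BSA and 0.4 mg/ml salmon testes DNA. In it, ligand-free nuclear receptor dimers were incubated 1 h on custom Agilent 4×180K protein-binding microarrays carrying double-stranded probes. Antibodies against each partner (one per run) detected binding, and z-scores were calculated against random background probes after regression normalization of scanned fluorescence.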

[2] = tested on: LXRa:RXRa (NR concentration 270 nM, RXRa partner concentration 90 nM)
In short: as §1

[3] = tested on: LXRa homodimer (NR concentration 270 nM)
In short: as §1

[4] = tested on: LXRb:RXRa (NR concentration 270 nM, RXRa partner concentration 90 nM)
In short: as §1

[5] = tested on: LXRb homodimer (NR concentration 270 nM)
In short: as §1

[6] = tested on: PPARa:RXRa (NR concentration 270 nM, RXRa partner concentration 90 nM)
In short: as §1

[7] = tested on: PPARg:RXRa 270nM:90nM, anti-RXR (NR concentration 270 nM, RXRa partner concentration 90 nM)
In short: as §1

[8] = tested on: PPARg:RXRa 30nM:10nM, anti-RXR (NR concentration 30 nM, RXRa partner concentration 10 nM)
In short: as §1

[9] = tested on: PPARg:RXRa 90nM:30nM, anti-RXR (NR concentration 90 nM, RXRa partner concentration 30 nM)
In short: as §1

[10] = tested on: PPARg:RXRa DBDmut IVT, anti-RXR (DBD mutation: RXRa K156A/R161A, NR concentration 270 nM, RXRa partner concentration 90 nM)
In short: as §1

[11] = tested on: PPARg:RXRa IVT, anti-PPARg (NR concentration 270 nM, RXRa partner concentration 90 nM)
In short: as §1

[12] = tested on: PPARg DBDmut:RXRa IVT, anti-PPARg (DBD mutation: PPARg1 K132A/R137A, NR concentration 270 nM, RXRa partner concentration 90 nM)
In short: as §1

[13] = tested on: PPARg DBDmut IVT, anti-PPARg (DBD mutation: PPARg1 K132A/R137A, NR concentration 270 nM)
In short: as §1

[14] = tested on: PPARg homodimer (NR concentration 180 nM)
In short: as §1

[15] = tested on: PXR:RXRa (NR concentration 270 nM, RXRa partner concentration 90 nM)
In short: as §1

[16] = tested on: PXR homodimer (NR concentration 270 nM)
In short: as §1

[17] = tested on: RARa:RXR (NR concentration 270 nM, RXRa partner concentration 90 nM)
In short: as §1

[18] = tested on: RARa homodimer (NR concentration 270 nM)
In short: as §1

[19] = tested on: RARb:RXRa (NR concentration 270 nM, RXRa partner concentration 90 nM)
In short: as §1

[20] = tested on: PPARg:RXRa (NR concentration 180 nM, RXRa partner concentration 90 nM)
In short: as §1

Sequence	PBM binding z-score [1]	PBM binding z-score [2]	PBM binding z-score [3]	PBM binding z-score [4]	PBM binding z-score [5]	PBM binding z-score [6]	PBM binding z-score [7]	PBM binding z-score [8]	PBM binding z-score [9]	PBM binding z-score [10]	PBM binding z-score [11]	PBM binding z-score [12]	PBM binding z-score [13]	PBM binding z-score [14]	PBM binding z-score [15]	PBM binding z-score [16]	PBM binding z-score [17]	PBM binding z-score [18]	PBM binding z-score [19]	PBM binding z-score [20]
AGTCAAAGTTCATTTAGGTAACGTAAGATATGCT	6.47	6.25	6.58	4.2	3.14	4.58	6.05	2.98	5.09	0.638	3.21	1.36	1.51	2.39	5.45	8.27	3.63	1.4	4.66	–
AGTCAAAGTCCAGGACGAGGTAACGTAAAGCACG	-0.263	-0.424	-0.518	-0.388	-0.767	0.01	-0.294	-0.119	-0.153	-0.362	-0.000589	0.282	0.0417	-0.362	-0.248	-0.347	-0.00617	-0.392	0.916	0.733
TAGCCTAGGTCATTCAGGGGCCAGTAGAGAAAGC	4.49	3.73	0.592	3.1	1.16	3.64	2.31	0.562	1.53	1.64	2.66	-0.415	-0.024	1.83	2.21	-0.162	3.33	0.0247	3.88	1.7
TCATATAGGTAAATGATAGGTGAAAGTCCGATCT	1.32	1.17	0.558	1.22	0.404	1.74	2.71	3.76	3.23	3.92	2.51	1.28	1.62	1.19	0.828	0.487	1.49	1.16	0.612	1.51
GTACCAAGGTGAATAGGTTGTTGATGAGTAGGCG	0.414	0.445	0.0313	0.384	-0.172	1.27	0.714	-0.0689	0.204	1.75	2.2	0.246	0.502	0.999	0.105	0.241	0.634	1.32	1.36	0.802
GCTAGTTGGTCAGTAAAAGGACACACACCGGTCG	-0.0634	-0.0918	0.213	-0.44	-0.0401	-0.104	0.282	-0.0614	-0.0124	0.16	0.5	0.0692	-0.305	0.811	-0.134	0.246	0.153	0.849	1.61	0.654
TCTTGTAGAGCAAAGGTTAAGAAAGCCGAAGCCT	0.884	1.23	-0.186	1.4	-0.852	4.91	8.58	8.43	8.68	2.94	4.15	0.281	-0.0845	0.283	1.49	-0.688	2.16	-0.59	1.62	8.91
TCTATCAGGCCAGAGGGTCACTCAAGAGGTACGG	1.28	1.42	-0.272	1.32	0.048	2.51	2.98	3.16	3	1.69	1.3	-0.288	-0.122	1.01	1.83	0.211	2.39	0.259	2.52	1.7
CTCGACAGGTCGTGCTCAGGTGAGTATACCAAAC	0.806	0.431	-0.39	0.643	-0.717	1.59	0.515	-0.386	-0.107	0.245	0.534	-0.84	-0.0221	0.723	0.437	-0.328	1.08	-0.81	1.42	0.0674
AGAATGAGGTTACCAAAGCTCAGGGAAACGCTTG	1.93	3.99	-0.0854	1.96	-0.341	3.46	2.57	0.532	1.81	3.42	3.11	0.652	0.289	0.125	0.966	-0.338	1.77	-0.239	2.15	2.2
TCTATTAGTTCAAGGGCAACCGACGAGTCCGTTT	1.82	1.97	1.24	1.45	0.602	2.23	2.66	3.94	3.37	2.36	1.14	0.61	1.22	1.87	2.28	2.5	1.55	1.41	3.08	0.394
CCTAGGAGGACAACAGGAGGTCAGAGCTGCCAGA	1.35	2.17	2.05	1.53	-0.406	2.1	0.597	-0.229	0.192	0.869	0.949	-0.763	-0.811	1.47	2.11	0.811	2.48	0.684	2.79	0.818
CGAACTAGGTCAAGAACAGTGAATCTCCGCACGC	2.92	1.9	0.155	1.35	0.0467	4.39	6.17	2.93	5.49	8.01	8.06	0.866	0.438	1.15	0.968	-0.254	1.69	0.13	3.69	6.53
CTCGAATGGTCGGTTGAGGTGAGTATACGGATAA	0.27	-0.395	-0.272	-0.377	-0.349	-0.259	-0.192	-0.213	-0.0856	-0.784	0.126	0.733	0.405	-0.164	-0.105	-0.022	0.211	-0.0787	0.283	-0.0607
CCTAGCAGGCCAATCTGGGTCACACAAGGCTTGA	1.88	1.82	-0.247	1.21	-0.968	3.68	2.68	0.555	2.1	4.53	5.23	0.519	-0.276	0.856	1.56	-0.6	1.86	0.119	1.76	3.08
CGTCAAAGTTCAACTAAGGAAACGTAAAGCACGC	7.38	6.47	3.78	4.2	2.11	5.18	5.68	2.56	4.69	0.565	1.62	1.02	0.369	3.9	4.87	2.97	4.48	1.12	5.19	5.11
ATCTCTAGGCAAAAGTTCAGTGAATCCCGAGGAT	0.235	0.757	0.751	0.584	0.319	2.96	6.14	5.06	6.01	0.185	1.61	0.694	0.529	1.05	1.5	1.04	0.864	-0.11	2.33	5.41
TAGCCTAGGTCATGGACCAGTATACCACGCGAAC	4.39	3.44	0.268	2.46	-0.208	4.18	3.32	0.758	2.23	1.67	3.14	0.484	0.282	1.64	1.69	-0.467	2.85	-0.128	3.77	3.5
TCGAGTAGGTTACCAATGGTGCATTCAGCTTTCT	-0.236	1.22	-0.491	0.425	-1.1	0.801	1.1	0.784	1.06	3.28	2.62	-0.362	-0.313	-0.186	-0.18	-0.657	0.145	-1.04	0.684	0.0197
TGAATGAGGTTAAAGTTCAGGGAACGTGGCGTCG	5.71	4.98	2.46	3.68	0.344	6.3	8.25	8.5	9.05	2.35	5.08	1.25	1.55	1.98	5.23	0.746	6.19	0.262	3.63	9.26
ACTACCAGGCCAAGTTTGGGTCACTCAAACAAAG	0.642	0.276	0.197	1.05	0.0374	1.58	0.598	-0.29	0.255	1.12	2.04	0.0556	-0.292	0.797	0.921	0.121	1.45	0.491	2	0.43
CTAACTAGGTCATTGACAGGACAGTGAATAGTAA	4.3	3.33	0.788	2.12	0.469	5.03	6.99	4.79	6.51	8.21	8.94	4	4.56	0.99	1.52	0.32	2.14	0.687	3.66	8.17
GCTGCTAGGTCCGGTTGGTCAGCTAACGGGTACG	-0.467	-0.521	-0.707	-1.05	-0.916	-0.619	-0.342	-0.72	-0.851	-0.426	-0.34	-1.47	-1.49	-1.32	-0.574	-0.913	-0.552	-1.7	0.0828	-0.571
CTACCAAGGTGAACAAGTTCGTTGATTACTATTC	0.442	0.532	0.164	0.939	-0.333	1.49	0.665	-0.0232	0.145	2.33	2.42	0.0227	0.729	0.895	2.81	4.46	0.986	0.313	1.55	0.367
ATCGAAAGGTCCAGGTGAGTATAGAGAAAGGGAA	0.612	0.816	0.0552	0.22	0.494	0.594	0.503	0.287	0.512	0.212	0.948	0.53	0.059	0.583	0.112	0.251	0.303	0.409	1.24	0.347
TTACCAAGGTAAAGGTCGTTGATCCCTCTGTAGA	3.54	3.56	0.635	2.91	-0.332	4.13	7.33	5.9	7.74	0.8	3.8	1.13	0.564	1.72	2.59	0.148	2.98	-0.24	2.14	6.84
CGTCAAAGTTCAAGGTAACGTGACAGAAAGCAGC	5.87	5.39	2.53	3.27	0.738	4.34	4.9	2.23	3.9	0.641	2.15	0.0239	0.308	2.16	4.21	2.13	3.56	1.05	5.08	4.02
CCAGTCAGGTGAAAGGTAACTCAGTCTGGTACGC	0.669	0.466	-0.287	0.541	-0.583	3.61	6.44	5.15	7.56	3.47	3.78	-0.52	-0.877	1.17	0.577	-0.2	1.58	0.202	1.55	6.45
TCTAGCAGGCCAGAGGGTTACTCAAGAGGTACGG	-0.419	-0.0387	-1.02	-0.282	-1.4	0.38	1.73	1.86	1.81	0.735	-0.175	-1.35	-1.09	-0.477	-0.175	-0.868	-0.0112	-0.732	0.213	0.82
